PubChem BioAssay AID847 (SRMLSC, 2007)
About 190 (0.46%) of roughly 41,000 compounds were called active. The list comes from a sample in which actives are over-represented; it also holds similar structures and randomly drawn compounds. Values without a mark were called inactive.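 Rule for the calls: active = viability at or below the median of all test compounds minus 3 SD, in both replicates if run twice (cut at about 45% in these data); inconclusive = duplicate replicates that disagree with each other; inactive = viability above that cutoff in every replicate.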

assay: viability loss of SK-BR-3 cells – cell-based, human, 24 h, primary screen (AID 847); conditions: SK-BR-3 viability, CellTiter-Glo ATP luminescence, at 10 µM, stronger effect = lower value;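 note: 100% = median untreated cell wells and 0% = median positive control drug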

**Q.** For `CCn1cc(NC(=O)Nc2ccc(OC)c(OC)c2)c(C(N)=O)n1`, which viability is on record?
**A.** Its viability is 90.8%.

**Q.** For `CC1Cc2ccccc2N1C(=O)CSc1nnc(-c2ccc(S(=O)(=O)N3CCCCC3)cc2)o1` (stereo not drawn), which viability is on record?
**A.** The viability was 96%.

**Q.** With `COc1ccc(OC)c(NC(=O)CSc2nc(N)c(-c3ccccc3)c(=O)[nH]2)c1` as the molecule, how does the viability read?
**A.** The viability was 98.9%.

**Q.** For `Clc1ccc(CSc2nnc([C@@H]3CCCN3)o2)cc1`, which viability is on record?
**A.** Its viability is 80.8%.

**Q.** For `CN1CCN(S(=O)(=O)c2ccc(NC(=O)c3ccco3)cc2)CC1`, which viability is on record?
**A.** Its viability is 85.4%.

**Q.** For `Cc1cc(O)ccc1-c1cnc2ccccc2n1`, which viability is on record?
**A.** The viability was 92.4%.

**Q.** Which viability does the source give for `CCc1ccc(-c2nnn(Cc3nn[nH]n3)n2)cc1` here?
**A.** The viability was 112%.

**Q.** Which viability does the source give for `CN(C)c1ccc(CNC23CN4CN(CN(C4)C2)C3)cc1` here?
**A.** The viability was 99%.

**Q.** Which viability does the source give for `c1ccc(-c2nnc(SCc3nc4ccccc4[nH]3)o2)cc1` here?
**A.** The viability was 70.7%.

**Q.** Which viability does the source give for `CCCOc1ccc(CN(CCO)CCO)cc1C(=O)OC` here?
**A.** Its viability is 94.7%.

**Q.** Which viability does the source give for `CCCCOc1ccc(NC(=O)CSCC(=O)OCC)cc1` here?
**A.** Its viability is 97.7%.

**Q.** For `COC(=O)C1(S(=O)(=O)C2(C(=O)OC)CCCC2)CCCC1`, which viability is on record?
**A.** Its viability is 105%.

**Q.** Which viability does the source give for `Cc1cc(C)c2cc(CN(Cc3cccs3)Cc3nnnn3CC3CCCO3)c(=O)[nH]c2c1` (stereo not drawn) here?
**A.** The viability was 83.1%.

**Q.** With `O=C(NC1CCCC1)c1ccc(Br)s1` as the molecule, how does the viability read?
**A.** Its viability is 90.4%.

**Q.** Which viability does the source give for `COc1ccccc1-n1nnnc1S(=O)(=O)Cc1ccc(Cl)cc1` here?
**A.** The viability was 95.1%.

**Q.** Which viability does the source give for `CCOC(=O)CNC(=O)CSc1nnc(-c2cccc(OC)c2)n1CC` here?
**A.** The viability was 104%.

**Q.** With `O=C(COC(=O)c1ccc2c(c1)OCCO2)NCc1ccccc1` as the molecule, how does the viability read?
**A.** The viability was 91.5%.

**Q.** For `C=CCn1c(CSc2nc3ccccc3s2)nnc1SCC(=O)NCc1ccco1`, which viability is on record?
**A.** Its viability is 125%.

**Q.** Which viability does the source give for `Cc1ccc(NC(=O)Cn2nc(C)c3ccccc3c2=O)c(C)c1` here?
**A.** Its viability is 112%.

**Q.** For `O=C(Nc1c(C(=O)N2CCCCC2)cnn1-c1ccccc1)c1ccco1`, which viability is on record?
**A.** The viability was 81.5%.

**Q.** Which viability does the source give for `O=S(=O)(NCCNS(=O)(=O)c1ccccc1)c1ccccc1` here?
**A.** The viability was 87.2%.

**Q.** For `O=C(NCC1CCCO1)C(C(=O)c1ccccc1)n1cc(Cl)ccc1=O` (stereo not drawn), which viability is on record?
**A.** Its viability is 87.7%.

**Q.** For `O=C(NCc1cccs1)C1CCN(S(=O)(=O)c2ccc3c(c2)OCCO3)CC1`, which viability is on record?
**A.** Its viability is 95.3%.

**Q.** For `CCOC(=O)Cc1csc(NC(=O)Nc2ccccc2)n1`, which viability is on record?
**A.** The viability was 111%.

**Q.** With `COc1cc(C(=O)Nc2nccs2)cc(OC)c1OC` as the molecule, how does the viability read?
**A.** The viability was 98.8%.

**Q.** With `CCCOC(=O)C1=C(C)NC2=C(C(=O)C(C(=O)OC)C(C)C2)C1c1ccc(N(C)C)cc1` (stereo not drawn) as the molecule, how does the viability read?
**A.** The viability was 89%.

**Q.** Which viability does the source give for `COc1ccc(CCNC(=O)CSc2nc(C)nc3c2oc2ccccc23)cc1OC` here?
**A.** The viability was 131%.

**Q.** With `O=C(NC(c1ccccc1)c1ccccc1)N1CCN(CCO)CC1` as the molecule, how does the viability read?
**A.** Its viability is 93%.

**Q.** With `COc1cc(-c2nc(S(=O)(=O)c3ccc(Cl)cc3)c(N(C)C)o2)cc(OC)c1OC` as the molecule, how does the viability read?
**A.** Its viability is 75.4%.

**Q.** Which viability does the source give for `C[C@H](NC(=O)OC(C)(C)C)c1nnc(SCC(=O)Nc2ccc(Br)cc2)o1` here?
**A.** The viability was 91.1%.

**Q.** For `CCN(CC)C(=O)CSc1nnc(-c2cccc(OC)c2)o1`, which viability is on record?
**A.** Its viability is 88.1%.

**Q.** For `O=C(c1cccs1)N(C(=O)c1cccs1)c1ccccn1`, which viability is on record?
**A.** Its viability is 75%.

**Q.** With `CCOC(=O)c1sc(NC(=O)c2cc(S(=O)(=O)N3CCOCC3)ccc2C)nc1C` as the molecule, how does the viability read?
**A.** The viability was 88.3%.

**Q.** With `Cc1cccc(OCc2nnc(SCC(=O)N3CCN(C(=O)c4ccco4)CC3)n2C)c1C` as the molecule, how does the viability read?
**A.** The viability was 112%.

**Q.** With `c1ccc(-n2ncc3c(N4CCCC4)ncnc32)cc1` as the molecule, how does the viability read?
**A.** Its viability is 86.5%.

**Q.** With `Cc1nc(N2CCCC2C(=O)O)c2oc3ccccc3c2n1` (stereo not drawn) as the molecule, how does the viability read?
**A.** The viability was 101%.

**Q.** With `COC(=O)c1cn(CC(=O)NCc2cccs2)c2ccccc12` as the molecule, how does the viability read?
**A.** The viability was 108%.

**Q.** With `Cc1ccc(S(=O)(=O)NCC(=O)OCC(=O)N2CCc3ccccc32)cc1` as the molecule, how does the viability read?
**A.** Its viability is 75.8%.

**Q.** Which viability does the source give for `CC(C)OC(=O)c1sc2nc3c(cc2c1N)C(=O)CCC3` here?
**A.** Its viability is 70.8%.

**Q.** Which viability does the source give for `O=c1[nH]c(-c2ccccc2)c(-c2ccccc2)[nH]1` here?
**A.** Its viability is 96.3%.

**Q.** With `CCCc1nnc(NC(=O)c2cc(OC)cc(OC)c2)s1` as the molecule, how does the viability read?
**A.** The viability was 81.5%.

**Q.** For `Cc1ccc2c(c1)c1ncn(CCC3=CCCCC3)c(=O)c1n2C`, which viability is on record?
**A.** Its viability is 85.3%.

**Q.** Which viability does the source give for `O=C(Nc1ccccc1N1CCN(C(=O)c2ccccc2)CC1)c1ccc2c(c1)OCO2` here?
**A.** The viability was 68%.

**Q.** For `CCOc1ccccc1NC(=O)CCc1ccc(C)o1`, which viability is on record?
**A.** The viability was 103%.

**Q.** Which viability does the source give for `Cc1cc(Br)ccc1NC(=O)C1CCCO1` (stereo not drawn) here?
**A.** Its viability is 75.5%.

**Q.** With `CN(C)Cc1c(C#N)c2ccccc2n1C` as the molecule, how does the viability read?
**A.** The viability was 99.7%.

**Q.** For `Cc1ccc(C(=O)NCCNS(=O)(=O)c2ccccc2)cc1`, which viability is on record?
**A.** Its viability is 104%.

**Q.** For `Fc1ccc(OCc2nn3c(Cn4nnc5ccccc54)nnc3s2)cc1`, which viability is on record?
**A.** Its viability is 59.8%.

**Q.** For `NC(=O)C1CCN(C2OC(=O)c3ccccc32)CC1` (stereo not drawn), which viability is on record?
**A.** The viability was 93.2%.

**Q.** For `COCCCNC(=O)c1c(F)c(F)c(F)c(F)c1F`, which viability is on record?
**A.** The viability was 79.3%.

**Q.** With `COc1ccc(N2CCN(CCNC(=O)c3nnc(Cc4c(F)cccc4Cl)o3)CC2)cc1` as the molecule, how does the viability read?
**A.** The viability was 75%.

**Q.** Which viability does the source give for `Cc1cccc(N2CC(C)Cn3c2nc2c3c(=O)n(CC(=O)OCc3ccccc3)c(=O)n2C)c1` (stereo not drawn) here?
**A.** Its viability is 72.3%.

**Q.** Which viability does the source give for `O=C(c1ccco1)N1CCN(C(=O)C2c3ccccc3Oc3ccccc32)CC1` here?
**A.** The viability was 99.4%.

**Q.** With `CCCCNc1nc2c(c(=O)[nH]c(=O)n2C)n1CCOc1ccccc1` as the molecule, how does the viability read?
**A.** The viability was 114%.

**Q.** For `c1ccc2c(NCC3CCCO3)nc(-c3ccncc3)nc2c1` (stereo not drawn), which viability is on record?
**A.** The viability was 101%.

**Q.** With `Cc1sc2c(c1C)c(=O)n(-c1ccccc1)c1nncn21` as the molecule, how does the viability read?
**A.** Its viability is 90.1%.

**Q.** With `CCOC(=O)c1cnc(-n2nc(C)cc2C)nc1-n1nc(C)cc1C` as the molecule, how does the viability read?
**A.** Its viability is 108%.

**Q.** With `CC(=O)N1CCC(C(=O)Nc2nc(-c3ccccc3)ns2)CC1` as the molecule, how does the viability read?
**A.** Its viability is 96.3%.

**Q.** For `Cc1cc(C(F)(F)F)c(C#N)c(SCC(=O)NC2CC2)n1`, which viability is on record?
**A.** Its viability is 109%.

**Q.** Which viability does the source give for `Cc1ccccc1NC(=O)c1cnn(-c2ccccc2)c1NC(=O)c1ccco1` here?
**A.** The viability was 117%.

**Q.** Which viability does the source give for `CCS(=O)(=O)n1nc(-c2ccc(OC)cc2)nc1SC` here?
**A.** The viability was 101%.

**Q.** Which viability does the source give for `CCC(=O)Nc1ccccc1C(=O)N1CCN(Cc2ccccc2)CC1` here?
**A.** Its viability is 90.1%.

**Q.** For `CCOC(=O)c1c(C)n(C)c2ccc(OC)c(NC(=O)CN3CCC4(CC3)OCCO4)c12`, which viability is on record?
**A.** The viability was 88.1%.
